Results reported in PubChem BioAssay (NCI).
Compounds without any hit were thinned out: in the full panel of roughly 83,000, 20% have a hit.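 Percent growth is the endpoint: 0 to 100 indicates growth inhibition (40 means 60% inhibition), 0 means no net growth, and negative values indicate cell death.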 Calls of active or inactive are those of the source. How the source made its calls: active means growth percent below 10; inactive means the rest.

Assays:
Experiment in all cases: NCI-60 one-dose screen, 48 h (100 = growth as untreated, 0 = no growth, -100 = all killed)
Settings in all cases: 10 µM unless noted
DU-145 prostate = tested on: DU-145 prostate
K-562 leukemia = tested on: K-562 leukemia
MALME-3M melanoma = tested on: MALME-3M melanoma
MDA-MB-231 breast = tested on: MDA-MB-231 breast
RXF 393 renal = tested on: RXF 393 renal
SF-268 CNS = tested on: SF-268 CNS
SF-295 CNS = tested on: SF-295 CNS
SF-539 CNS = tested on: SF-539 CNS
UACC-257 melanoma = tested on: UACC-257 melanoma
M14 melanoma = tested on: M14 melanoma
HCT-15 colon = tested on: HCT-15 colon
HT29 colon = tested on: HT29 colon
SNB-75 CNS = tested on: SNB-75 CNS
SNB-19 CNS = tested on: SNB-19 CNS
U251 CNS = tested on: U251 CNS
PC-3 prostate = tested on: PC-3 prostate
SK-MEL-5 melanoma = tested on: SK-MEL-5 melanoma
UACC-62 melanoma = tested on: UACC-62 melanoma
LOX IMVI melanoma = tested on: LOX IMVI melanoma
SK-MEL-28 melanoma = tested on: SK-MEL-28 melanoma

Measured: growth

Clc1ccc2nc(-c3ccc(-c4ccc(/C=N/NC5=NCCN5)cc4)s3)cn2c1
inactive: DU-145 prostate 101% | MALME-3M melanoma 94.3% | MDA-MB-231 breast 96.3% | RXF 393 renal 82.5% | SF-268 CNS 94.2% | SF-295 CNS 97.2% | SF-539 CNS 83.1% | UACC-257 melanoma 101% | M14 melanoma 97.7% | HT29 colon 38.8% | SNB-75 CNS 83.9% | SNB-19 CNS 97.1% | U251 CNS 97.5% | PC-3 prostate 89.4% | SK-MEL-5 melanoma 93% | UACC-62 melanoma 102% | LOX IMVI melanoma 97.9% | SK-MEL-28 melanoma 99.5%
active: K-562 leukemia 4.14% | HCT-15 colon -27.3%

COc1cc(/C=C/C(=O)/C=C/c2ccc(-n3ccnc3C)cc2)ccc1O
inactive: DU-145 prostate 54% | K-562 leukemia 13.2% | MALME-3M melanoma 101% | MDA-MB-231 breast 97.1% | RXF 393 renal 47.8% | SF-268 CNS 49.9% | SF-295 CNS 84.3% | UACC-257 melanoma 89.3% | M14 melanoma 111% | HCT-15 colon 82.4% | SNB-75 CNS 76.4% | SNB-19 CNS 79.3% | PC-3 prostate 74.2% | SK-MEL-5 melanoma 85.2% | UACC-62 melanoma 95.1% | SK-MEL-28 melanoma 84.1%
active: SF-539 CNS -0.75% | HT29 colon -42.9% | U251 CNS -1.61% | LOX IMVI melanoma -88.7%

COc1c(B(O)O)cccc1-c1nc2ccc3[nH]ncc3c2c2c1CCC2
active: RXF 393 renal 4.27%
inactive: DU-145 prostate 63.3% | K-562 leukemia 77.9% | MALME-3M melanoma 98.4% | MDA-MB-231 breast 40.7% | SF-268 CNS 65.9% | SF-295 CNS 86.9% | SF-539 CNS 54.7% | UACC-257 melanoma 111% | M14 melanoma 65% | HCT-15 colon 54.7% | HT29 colon 63.8% | SNB-75 CNS 32.7% | SNB-19 CNS 82.3% | U251 CNS 66.1% | PC-3 prostate 60.2% | SK-MEL-5 melanoma 52.4% | UACC-62 melanoma 57.6% | LOX IMVI melanoma 53.3% | SK-MEL-28 melanoma 86.3%

Cc1ccc(Oc2c(/C=N/NC(=O)Cn3c(=O)sc4ccccc43)c(C)nn2-c2ccccc2)cc1
inactive: DU-145 prostate 78.1% | K-562 leukemia 27.2% | MALME-3M melanoma 66.5% | MDA-MB-231 breast 72.2% | RXF 393 renal 72.9% | SF-268 CNS 53.3% | SF-295 CNS 42.1% | SF-539 CNS 75.2% | UACC-257 melanoma 73.2% | M14 melanoma 59.2% | HCT-15 colon 42.2% | HT29 colon 31.3% | SNB-75 CNS 53.4% | SNB-19 CNS 61.5% | U251 CNS 42.9% | PC-3 prostate 35.8% | SK-MEL-5 melanoma 37.7% | UACC-62 melanoma 52.7% | LOX IMVI melanoma 64.7% | SK-MEL-28 melanoma 93.5%

COc1ccc(-c2c(C)nn3c(NCCN4CCOCC4)cc(C)nc23)cc1OC
inactive: DU-145 prostate 106% | K-562 leukemia 97.8% | MALME-3M melanoma 96.8% | MDA-MB-231 breast 86% | RXF 393 renal 83.6% | SF-268 CNS 101% | SF-295 CNS 82% | SF-539 CNS 81.9% | UACC-257 melanoma 99.9% | M14 melanoma 96.3% | HCT-15 colon 95.1% | HT29 colon 94.4% | SNB-75 CNS 93.2% | SNB-19 CNS 91.4% | U251 CNS 82.2% | PC-3 prostate 89.7% | SK-MEL-5 melanoma 97.2% | UACC-62 melanoma 97.6% | LOX IMVI melanoma 87.5% | SK-MEL-28 melanoma 103%

COc1ccc(-c2ccc(NNC(=O)c3ccc(F)cc3)nn2)cc1OC
inactive: DU-145 prostate 65.6% | K-562 leukemia 55% | MALME-3M melanoma 98.8% | MDA-MB-231 breast 36.2% | RXF 393 renal 19.5% | SF-268 CNS 58.2% | SF-295 CNS 84.7% | SF-539 CNS 65.8% | UACC-257 melanoma 102% | M14 melanoma 100% | HCT-15 colon 64.1% | HT29 colon 59.7% | SNB-19 CNS 68.3% | U251 CNS 77.1% | PC-3 prostate 73.5% | SK-MEL-5 melanoma 71.6% | UACC-62 melanoma 88.6% | LOX IMVI melanoma 44.2% | SK-MEL-28 melanoma 101%
active: SNB-75 CNS 8.18%

c1coc2occoc=2o1
inactive: DU-145 prostate 111% | K-562 leukemia 99.1% | MALME-3M melanoma 103% | MDA-MB-231 breast 108% | RXF 393 renal 117% | SF-268 CNS 105% | SF-295 CNS 99.1% | SF-539 CNS 95.2% | UACC-257 melanoma 106% | M14 melanoma 101% | HCT-15 colon 102% | HT29 colon 106% | SNB-75 CNS 97.4% | SNB-19 CNS 107% | U251 CNS 101% | PC-3 prostate 96.8% | SK-MEL-5 melanoma 97.2% | UACC-62 melanoma 102% | LOX IMVI melanoma 102% | SK-MEL-28 melanoma 112%

CCOC(=O)/C(C#N)=C(\C)CCc1ccccc1
inactive: DU-145 prostate 132% | K-562 leukemia 142% | MALME-3M melanoma 96.5% | MDA-MB-231 breast 109% | RXF 393 renal 97.3% | SF-268 CNS 120% | SF-295 CNS 114% | SF-539 CNS 91.8% | UACC-257 melanoma 89.4% | M14 melanoma 92.2% | HCT-15 colon 87.7% | HT29 colon 98.6% | SNB-75 CNS 52.3% | SNB-19 CNS 104% | U251 CNS 96.4% | PC-3 prostate 92.7% | SK-MEL-5 melanoma 98.4% | UACC-62 melanoma 110% | LOX IMVI melanoma 96.9% | SK-MEL-28 melanoma 97.7%

CCOC(=O)c1nn(C2CCCCO2)c2ccc(NC(=O)CN3CCCC3)cc12 (stereo not given)
inactive: DU-145 prostate 104% | K-562 leukemia 100% | MALME-3M melanoma 102% | MDA-MB-231 breast 104% | RXF 393 renal 133% | SF-268 CNS 93% | SF-295 CNS 98.5% | SF-539 CNS 95.7% | UACC-257 melanoma 91.3% | M14 melanoma 98.2% | HCT-15 colon 106% | HT29 colon 111% | SNB-75 CNS 79% | SNB-19 CNS 95.8% | U251 CNS 94.8% | PC-3 prostate 107% | SK-MEL-5 melanoma 103% | UACC-62 melanoma 98.5% | LOX IMVI melanoma 97.3% | SK-MEL-28 melanoma 105%

O=C(CCN1CCCCC1)c1ccc2ccccc2c1
inactive: DU-145 prostate 98.6% | K-562 leukemia 111% | MALME-3M melanoma 106% | MDA-MB-231 breast 102% | RXF 393 renal 102% | SF-268 CNS 98.2% | SF-295 CNS 99.4% | SF-539 CNS 108% | UACC-257 melanoma 98.5% | M14 melanoma 107% | HCT-15 colon 103% | HT29 colon 99.7% | SNB-75 CNS 93.6% | SNB-19 CNS 103% | U251 CNS 93.3% | PC-3 prostate 97.6% | SK-MEL-5 melanoma 97% | UACC-62 melanoma 97.2% | LOX IMVI melanoma 93.3% | SK-MEL-28 melanoma 112%

O=[N+]([O-])c1cc(CCl)ccc1OCCBr
inactive: DU-145 prostate 95.7% | K-562 leukemia 115% | MALME-3M melanoma 107% | MDA-MB-231 breast 108% | RXF 393 renal 110% | SF-268 CNS 101% | SF-295 CNS 99.7% | SF-539 CNS 97.9% | UACC-257 melanoma 105% | M14 melanoma 98.3% | HCT-15 colon 91.1% | HT29 colon 96.7% | SNB-75 CNS 86.6% | SNB-19 CNS 107% | U251 CNS 101% | PC-3 prostate 98.1% | SK-MEL-5 melanoma 98.6% | UACC-62 melanoma 96.8% | LOX IMVI melanoma 95% | SK-MEL-28 melanoma 110%

C=C(C)[C@@H]1CC[C@]2(C)[C@H](C(=O)C=C3[C@@H]4C[C@](C)(C(=O)N5CCN(C)CC5)CC[C@]4(C)CC[C@]32C)[C@@]1(C)CCC#N
active: DU-145 prostate -51.6% [100 µM] | K-562 leukemia -4.62% [100 µM] | MALME-3M melanoma -86.5% [100 µM] | MDA-MB-231 breast -92.4% [100 µM] | RXF 393 renal -86.4% [100 µM] | SF-268 CNS -76.2% [100 µM] | SF-295 CNS -88% [100 µM] | SF-539 CNS -92% [100 µM] | UACC-257 melanoma -77.1% [100 µM] | M14 melanoma -62.6% [100 µM] | HCT-15 colon -88.2% [100 µM] | HT29 colon -53.2% [100 µM] | SNB-75 CNS -92.2% [100 µM] | SNB-19 CNS -95.8% [100 µM] | U251 CNS -76.7% [100 µM] | PC-3 prostate -65.9% [100 µM] | SK-MEL-5 melanoma -94.6% [100 µM] | UACC-62 melanoma -88.9% [100 µM] | LOX IMVI melanoma -93.6% [100 µM] | SK-MEL-28 melanoma -90.1% [100 µM]

O=C(Nc1ccccc1)Nc1ccc(C(=O)/C=C/c2ccc(N3CCCC3)cc2)cc1
inactive: DU-145 prostate 94.7% | K-562 leukemia 77.2% | MALME-3M melanoma 79.1% | MDA-MB-231 breast 56.8% | RXF 393 renal 58.8% | SF-268 CNS 57.6% | SF-295 CNS 73.4% | SF-539 CNS 78.7% | UACC-257 melanoma 51.4% | M14 melanoma 101% | HCT-15 colon 56.8% | HT29 colon 69.5% | SNB-75 CNS 41% | SNB-19 CNS 68% | U251 CNS 66% | PC-3 prostate 59.9% | SK-MEL-5 melanoma 45% | UACC-62 melanoma 42.2% | LOX IMVI melanoma 85.6% | SK-MEL-28 melanoma 51.1%

Cn1cc(-c2nnc(-c3cn(C)c4ncc(Br)cc34)s2)c2cc(Br)ccc21
inactive: DU-145 prostate 95.4% | K-562 leukemia 97.8% | MALME-3M melanoma 78.1% | MDA-MB-231 breast 67.2% | RXF 393 renal 118% | SF-268 CNS 90.9% | SF-295 CNS 103% | SF-539 CNS 81.5% | UACC-257 melanoma 92.5% | M14 melanoma 97% | HCT-15 colon 98.4% | HT29 colon 100% | SNB-75 CNS 64.3% | SNB-19 CNS 94.9% | U251 CNS 85.2% | PC-3 prostate 90.3% | SK-MEL-5 melanoma 93.1% | UACC-62 melanoma 86.7% | LOX IMVI melanoma 95.8% | SK-MEL-28 melanoma 95.9%

COc1cc(NCc2cn(-c3ccc(C(=O)O)cc3)nc2-c2ccc(C(=O)O)cc2)cc(OC)c1OC
inactive: DU-145 prostate 93.8% | K-562 leukemia 107% | MALME-3M melanoma 80.8% | MDA-MB-231 breast 76.4% | RXF 393 renal 105% | SF-268 CNS 95.6% | SF-295 CNS 102% | SF-539 CNS 90.2% | UACC-257 melanoma 99.7% | M14 melanoma 96.5% | HCT-15 colon 106% | HT29 colon 106% | SNB-75 CNS 77.8% | SNB-19 CNS 97.4% | U251 CNS 92.2% | PC-3 prostate 96.9% | SK-MEL-5 melanoma 95.2% | UACC-62 melanoma 94.4% | LOX IMVI melanoma 95.9% | SK-MEL-28 melanoma 103%
